High-throughput results from PubChem BioAssay.
RORgamma inh: ROR gamma (mouse) transcription inhibition. P51450. 310,000 tested, 5.4% active. Drosophila S2 Gal4-RORgamma UAS-luciferase reporter, 20 h. Potency, µM (titrated, usually from 53.6 µM), actives largely listed as inhibitors; also: nearly all actives have a fitted effect of over 60% in size
Target sequence (P51450 whole entry, looked up, the tested form may be a part): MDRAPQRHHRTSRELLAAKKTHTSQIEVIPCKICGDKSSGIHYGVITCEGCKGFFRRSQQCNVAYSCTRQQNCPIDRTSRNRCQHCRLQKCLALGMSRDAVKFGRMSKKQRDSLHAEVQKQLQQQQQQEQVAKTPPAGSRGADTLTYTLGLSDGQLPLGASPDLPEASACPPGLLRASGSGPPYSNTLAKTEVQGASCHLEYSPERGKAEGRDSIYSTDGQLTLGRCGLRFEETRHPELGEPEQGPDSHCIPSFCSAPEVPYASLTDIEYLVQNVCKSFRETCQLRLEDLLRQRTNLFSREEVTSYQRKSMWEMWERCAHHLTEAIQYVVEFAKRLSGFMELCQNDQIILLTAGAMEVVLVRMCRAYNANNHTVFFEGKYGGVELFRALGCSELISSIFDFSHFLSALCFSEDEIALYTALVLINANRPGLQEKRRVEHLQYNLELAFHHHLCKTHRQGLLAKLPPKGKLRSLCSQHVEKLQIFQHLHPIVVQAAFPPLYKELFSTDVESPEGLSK
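Drosophila S2 cells stably expressing Gal4-DBD/mouse RORγ fusion under metallothionein promoter plus UAS-luciferase; compound 1 h, then 700 uM CuSO4 induction for 20 h at ambient temperature; inhibition read as reduced luminescence.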
DT40 TDP1 no CPT: qHTS for Inhibitors of human tyrosyl-DNA phosphodiesterase 1 (TDP1): qHTS in cells in absence of CPT. Potency, µM (titrated, usually from 46.2 µM), usual class: inhibitors. DT40 Tdp1-/- hTDP1 cells, no CPT, ATP luminescence, 48 h. 420,000 tested, 15% active; also: nearly all actives have a fitted effect of over 55% in size
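Growth of hTDP1-complemented DT40 Tdp1-knockout cells is measured by ATP luminescence after at least 48 hr compound exposure at 37 °C, with DMSO substituting for the 20 nM CPT used in the parallel screen.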
LDHA block: inhibitors of human lactate dehydrogenase A. AID 1347041. purified LDHA, NADH/diaphorase-resazurin fluorescence; hits give low values. 480,000 tested, 0.15% active. P00338. activity change, % (values are at about 110 or 230 µM); in the data active = activity change below about -30%; inconclusive = mostly about -25% to -30%
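LDH5 2 nM; NADH 0.06 mM, pyruvate 0.2 mM; 200 mM Tris pH 7.4, EDTA, Tween-20; 5 min RT. Detection: diaphorase 0.133 mg/mL + resazurin 37 µM, fluorescence ex540/em590 at 0 and 20 min; normalized to enzyme-free and DMSO wells.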
IL-1B inflam inh: inhibitors of inflammasome signaling (IL-1 beta secretion); THP-1 LPS/ATP IL-1B secretion, AlphaLISA, 16 h; hits give low values; activity change, % at 57.5 µM; 360,000 tested, 4.7% active; AID 743279; in the data active = activity change below about -50%; inconclusive = mostly about -30% to -49%
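Secreted IL-1B measured by AlphaLISA bead assay after 16 h compound exposure of THP-1 cells; compounds (final up to 57.5 uM) added 1 h before LPS (250 ng/mL) and ATP (1.25 mM) stimulation; lower signal means less secretion.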
TDP1 cell CPT: growth inhibition of DT40 Tdp1-/-;hTDP1 cells with camptothecin (screen for TDP1 inhibitors) | Potency, µM (doses to about 46.2 µM), hits mostly inhibitors | 420,000 tested, 12% active | chicken DT40 Tdp1-/-;hTDP1 cells + 20 nM CPT, ATP luminescence, 48 h | AID 686979; also: nearly all actives have a fitted effect of over 55% in size
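Chicken DT40 Tdp1-/- cells complemented with human TDP1, 400 cells/well, exposed to compounds plus 20 nM camptothecin for at least 48 h at 37 C; viability read as ATP content by CellTiter-Glo luminescence.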
VP16 counter: inhibits Gal4-VP16 luciferase reporter, ROR gamma counter-screen; Drosophila S2 Gal4-VP16 UAS-luciferase, luminescence, 20 h; Potency, µM (top dose mostly 53.6 µM), most hits filed as inhibitors; 310,000 tested, 3.5% active;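 also: Gal4-VP16 expression switched on by copper sulfate through the metallothionein promoter; nearly all actives have a fitted effect of over 50% in size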
Hits are given with their value; – = inactive; ? = inconclusive; · = no result given; [ ] = another dose, or the depositor's remark. Sampled rows, rich in hits. Any-hit rate of the full collection: about 18%. Unless noted, calls follow the shape of the dose curve; as a rule, active = well fitted curve in the direction sought with a large enough effect; inconclusive = small, poorly fitted or top-dose-only effect, or another doubt; inactive = no such curve, though single readings can be large; an effect the other way counts as inactive or inconclusive.

SMILES	RORgamma inh	DT40 TDP1 no CPT	LDHA block	IL-1B inflam inh	TDP1 cell CPT	VP16 counter
COc1ccc(CCNC(=O)c2c(C)oc3ncn(CC(C)C)c(=O)c23)c(OC)c1	·	16.4µM	–	·	16.4µM	·
CC(=O)NC(c1ccc(F)c(F)c1)c1nc(-c2ccncc2)cs1 (stereo unspecified)	·	15µM	–	–	18µM	·
COc1cc(C(=O)NCC(c2ccco2)N2CCc3ccccc3C2)cc(OC)c1OC (stereo unspecified)	·	?	–	–	?	·
Brc1cccc(-c2nc(-c3cccnc3)no2)c1	·	·	–	·	·	·
CN(C(=O)COC(=O)/C=C/c1ccccc1)C1CCS(=O)(=O)C1 (stereo unspecified)	·	–	–	–	–	·
Cc1cccc(C(=O)OCC(=O)NCCNC(=O)COC(=O)c2cccc(C)c2C)c1C	12.6µM	–	–	–	–	?
Cc1cc([N+](=O)[O-])cc(/C=N/n2c(C)nc3ccccc3c2=O)c1O	12.6µM	?	–	–	?	–
CC(=O)Nc1ccc(NC(=O)Nc2cccc(Cl)c2)cc1	–	–	–	–	–	–
COc1ccccc1C(CNC(=O)CNC(=O)c1ccc(Cl)c(Cl)c1)N1CCCC1 (stereo unspecified)	·	16.4µM	–	–	–	·
Fc1ccccc1COc1ccccc1/C=N/Nc1nc(N2CCCC2)nc(N2CCCC2)n1	6.3µM	21µM	–	–	?	13µM
Cc1cccc(NC(=O)C2CCCN(S(=O)(=O)c3cccc4nsnc34)C2)c1 (stereo unspecified)	–	?	–	–	?	–
Cc1oc(-c2cccc(NC(=O)C3CCCN(C)C3)c2)nc1CNC(=O)c1coc2c1C(=O)CCC2 (stereo unspecified)	·	16.4µM	·	·	–[9.04 µM]	·
CCOCCCNC(=O)C1CCNCC1	·	·	–	·	·	·
CC(=O)Nc1ccc(NC(=O)C2CC(=O)N(c3cccc(Cl)c3)C2)cc1 (stereo unspecified)	–	?	–	–	?	–
O=C(c1cccc(Cl)c1)N1CCN(Cc2nnnn2C2CC2)CC1	·	·	–	·	·	·
COCCn1c(SC(C)C(=O)NC(N)=O)nnc1-c1cccc(C)c1 (stereo unspecified)	·	·	–	·	·	·
COc1cccc(-c2ccc3ncnc(NC4CCNCC4)c3c2)c1	–	13µM	·	·	?	–
O=C(Nc1ccc(SC(F)F)cc1)c1ccncc1	·	·	–	·	·	·
Cc1cccc(C)c1NC(=O)CN1CCc2ccccc2C1	·	16µM	–	–	10µM	·
O=C(Nc1cccc(S(=O)(=O)C(F)F)c1)c1ccc(Cl)c(S(=O)(=O)N2CCOCC2)c1	–	18µM	–	-63	16µM	?
Cc1ccc(C(=O)N/C(=C\c2ccc(Br)cc2)c2nc(=S)[nH][nH]2)cc1	–	?	–	-79	?	?
CC(C)n1c(SCC(=O)N2CCCCC2)nc2c1c(=O)n(C)c(=O)n2C	–	–	–	–	–	–
C[C@@]12C[C@@H](O)[C@H]3[C@@H](CCC4=CC(=O)CC[C@]43C)[C@H]1CC[C@H]2C(=O)CO	–	·	·	·	·	–
O=C(NC(=S)NCC1CCCO1)c1ccc(Cl)cc1 (stereo unspecified)	11.2µM	?	–	–	?	?
O=C(Cn1cccc1)N1CCc2ccccc21	–	–	–	–	–	–
SMILES	RORgamma inh	DT40 TDP1 no CPT	LDHA block	IL-1B inflam inh	TDP1 cell CPT	VP16 counter
COc1cc(CC(=O)Nc2ccc3nc(SC)sc3c2)cc(OC)c1OC	–	20.6µM	–	–	?	–
Cn1c(SCC(=O)N/N=C/C=C\c2ccco2)nc2ccccc21	0.4µM	?	–	?	?	?
CC(=O)NC(c1ccc(F)c(F)c1)c1nc(-c2cccc(F)c2)cs1 (stereo unspecified)	·	–	–	–	21µM	·
Cc1ccccc1C(=O)NCCSc1c[nH]c2ccccc12	·	·	–	·	·	·
CCN(CC)c1ncnc2c1cnn2Cc1ccc(Cl)cc1	?	?	–	?	21µM	–
COc1ccc(C2CC(c3ccccc3O)=NN2C(=O)c2ccccc2)cc1OC (stereo unspecified)	–	–	–	–	?	–
O=C(OC(c1ccccc1)c1nccc2ccccc12)c1cc([N+](=O)[O-])cc([N+](=O)[O-])c1 (stereo unspecified)	–	21µM	–	–	15µM	–
CCn1c(CNC(=O)Cc2ccc(OC)cc2)nnc1SCCOc1ccccc1	–	16µM	–	?	?	–
COc1cc(O)c(CC=C(C)C)c(O)c1C(=O)CCc1ccc(O)cc1	–	21µM	–	–	21µM	–
COc1ccc(NC(=O)c2cccc(-c3ccc(S(=O)(=O)N4CCCC4)cc3)c2)cc1OC	·	·	–	·	·	·
CCOC(=O)c1cccc(NC(=O)CS(=O)(=O)Cc2nc(-c3ccccc3C)oc2C)c1	·	·	–	·	·	·
CCOc1ccccc1NC(=O)C(NCCc1ccc(OC)cc1)c1ccccc1 (stereo unspecified)	–	?	–	–	23µM	–
CCOc1cc(/C=N/NC(=O)CNc2ccc(C)cc2)ccc1OC(=O)c1ccccc1	–	?	–	?	29.1µM	–
Cc1cccc(N(CC(=O)NC2CCCC2)C(=O)c2csnn2)c1C	–	–	–	–	–	–
O=C(NC(c1ccc(Cl)cc1)c1cccnc1)C1CCN(CCOc2ccc(Cl)cc2Cl)CC1 (stereo unspecified)	·	?	–	–	?	·
Cc1c(OCC(=O)Nc2ccccc2)c(=O)ccn1CCO	·	·	–	·	·	·
COc1ccc(C)cc1N/C(N)=N/c1nc(C)cc(C)n1	–	16µM	–	-98	21µM	–
Cn1c(=O)c(/C=C/c2ccc(F)cc2)nc2ccccc21	–	23.1µM	–	–	?	–
O=C(COc1ccc([N+](=O)[O-])c(F)c1)Nc1ccc2c(c1)CCC2	·	·	–	·	·	·
COc1ccc(Br)cc1CNC(=O)CCc1nc(-c2ccccc2F)no1	–	?	–	–	16.4µM	–
COc1cc2c(cc1OC)C(c1ccccc1N)=NCC2	–	21µM	–	–	?	–
